Among the data in the supplement of paper PMC6555819 are PBM binding z-score values, retold here.

This assay has as its system PPARa:RXRa (NR concentration 270 nM, RXRa partner concentration 90 nM). In words: PBM binding z-score (relative to random genomic background probes); higher = stronger binding; sequences stand for … in GC…GCGATTGACAGCGTAGAATGAAGG
The method, then: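 Protein-binding microarray (Agilent 4x180K custom design, double-stranded 60-nt probes: 5' GC cap, 34-nt variable region, 24-nt constant primer region; full probe sequence given). Purified or IVT nuclear receptor:RXRα heterodimers (3:1 NR:RXRα, mostly 270:90 nM) or homodimers were incubated for 1 h in PBS with 2% milk and no ligand, then detected with Alexa488 antibodies. Fluorescence from o1-orientation probes (~5 replicates averaged) was converted to z-scores against 500 random hg19 background probes. Variable regions are seed direct-repeat (DR0–DR5) sites, all their single-nucleotide variants and half-site ablations.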
Sequence CGTCCAAGGTTAAGGTCAGTGAAAGAGACTCGAA yielded a PBM binding z-score of 3.78. Turning to ATCGAAAGGTCCAAGGTGAGTATACCCACCCGAA, the PBM binding z-score was 0.771. To CGTCCAAGGTCGAAGGTCAGTGAAGAGATGACGG belongs 4.7; to CCTACTGGGCCAAAAAGTTCATTGATGCCGATAA, 1.72. The value for AGAATGAGGTTAAGTTCAGGGAAACAGAATACAT was 4.63. To CGTCAAAGATCAAGGTAACGTAACAGAAAGCAGC belongs 0.962; to ATATGTAGGTTAGCTGGGGTCATTCACACTAGGC, 5.22. ACTAGTTGGTCAGCTGAGGTCACACCCAATTCGG yielded a PBM binding z-score of 3.46. To CCTACTGGGCCATTCAGAGGTCAATGATCATATG belongs 3.87; to AGAATGAGGTCAAGATCAGGGAAACAGAATACAT, 6.42. Sequence ATCGAAAGGTCGACCAGGTGAGTATACACCGTTT returned a PBM binding z-score of 4.53. Turning to CGAACTAGGTCGCCAGGACAGTGAAGAGGTTGGA, the PBM binding z-score came out at 2.09. To ATCGAAAGGTCCACGAGGTGAGTATACACCGTTT belongs 0.734; to CGAACTAGGTCACCCAGGACAGTGAATACATTGA, 4.82. In the case of TCTTGTAGATCAATAGAAGTTAAGAAAGTGCGCT, the PBM binding z-score was 0.693. To CGTCCAAGGTCATTGGAGGTCAGTGAAGACAGAT belongs 5.85; to ATATGTAGTTTATCGGGTCATTCAGTTTGCGCAT, 3.2. The value for TAGCCTAGGTCATTCAGGGGCAAGTATAGAAAGC was 3.84; that for ACGCGGAGGACAAAGGTCAGAGCTACGCCAGTGA was 4.75.

Turning to TTACCAAGGTCAAGGTCGTTGATCCCTCTGTAGA, the PBM binding z-score was determined as 5.9. The value for CGAACTACGTCATCCAGGACAGTGAATACATTGA was -0.0578; that for CCTAGTGGGCCAAGGTCATTGATCAGTCAAAGCA was 3.87; that for CAAAATAGGTCACCGGAAGGTCAAAGTCCGCATG was 6.51. The value for TGTATGAGGTTAAAGATCAGGGAACGTGGCGTCG was 4.16; that for CGAACTAGGTCATTGACAGGACAGTGGATAGTAA was 4.75; that for ATATGTAGGTTAGCTGGGGTCCTTCAGACTAGGC was 2.78. On to TTACCAAGGTGAACGGTCGTTGATGCACGCCTTG, for which the PBM binding z-score was 2.04. To GCTAGTTGGTCAGTAAAAGGTGACACACCGGTCG belongs 1.54; to GATATAGGGTCAGCTAGAGGCCAGAGTATGGAAA, 4.76.

The sequence CGTCCAAGGTCACGGTCAGTGAAAGAGACTCGAA yielded a PBM binding z-score of 6.27.

As for CCTTACGGGTCACTCCAGGTTATATCATCGGAGT, the PBM binding z-score is 4.5. The sequence CCTTACGGGTCACTCCAGGTCATAGCATCGGAGT returned a PBM binding z-score of 4.91. Consider CGAACTAGGTCAAGGGACAGTGAAAGGCGACGTA, for which the PBM binding z-score is 4.78. CTCGAAAGGTCGTGCTCAGATGAGTATACCAAAC displayed a PBM binding z-score of 4.71. The value for CCGAATAGGTTACGAGGGGGCATTCAGTGCGAAT was 3.85; that for TAGCCTAGGTCATGCGGCCCAGTATAGTGTCGGC was 3.52; that for GCTGCTAGGTCAACTGATGGCCAGCTAAAGCTCG was 3.6. To CGTCAAACTTCAACTAAGGTAACGTAAAGCACGC belongs 0.493; to CAAACTAGGTCACAGTGGTCAAAGTCCGTGCGTA, 5; to TCTTGTAGGTCAATAGAGGTTAAGAAAGTGCGCT, 5.13.
